# The source made the active and inactive calls.
# Key:
# [1] = binders of probe aFSTL3 on microarray, primary screen, stem cell growth factor project, biochemical, small-molecule microarray, fluorescence 635/667 (AID 1064); details: higher = more signal;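 note: measures binding of the biotinylated anti-FSTL3 antibody to printed compounds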
# [2] = binders from COS7 lysate, DM2A8 probe, primary screen, torsin A project, cell lysate, small-molecule microarray, fluorescence 635/667 (AID 1065); details: higher = more signal, COS7 lysate expressing mutant human TOR1A
# [3] = binders of probe aFGF2 on microarray, primary screen, stem cell growth factor project, biochemical, small-molecule microarray, fluorescence 635/667 (AID 1067); details: higher = more signal;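 note: measures binding of biotinylated aFGF2 protein to printed compounds on slides; z-score merges feature fluorescence and signal-to-noise across triplicate slides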
# [4] = binders of probe aFGF10 on microarray, primary screen, stem cell growth factor project, biochemical, small-molecule microarray, fluorescence 635/667 (AID 1071); details: higher = more signal;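 note: score merges 667 nm spot intensity and signal to noise from triplicate slides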
# [5] = target: Neurogenic locus notch homolog protein 2 (Homo sapiens) (UniProt Q04721); assay: Notch2 binders on small-molecule microarrays, primary screen, biochemical, small-molecule microarray, 635 nm fluorescence, stem cell growth factors (AID 1073); details: Notch2 binding, higher = more signal
# Chain of Neurogenic locus notch homolog protein 2 (Homo sapiens) (Q04721 whole entry, looked up, canonical isoform): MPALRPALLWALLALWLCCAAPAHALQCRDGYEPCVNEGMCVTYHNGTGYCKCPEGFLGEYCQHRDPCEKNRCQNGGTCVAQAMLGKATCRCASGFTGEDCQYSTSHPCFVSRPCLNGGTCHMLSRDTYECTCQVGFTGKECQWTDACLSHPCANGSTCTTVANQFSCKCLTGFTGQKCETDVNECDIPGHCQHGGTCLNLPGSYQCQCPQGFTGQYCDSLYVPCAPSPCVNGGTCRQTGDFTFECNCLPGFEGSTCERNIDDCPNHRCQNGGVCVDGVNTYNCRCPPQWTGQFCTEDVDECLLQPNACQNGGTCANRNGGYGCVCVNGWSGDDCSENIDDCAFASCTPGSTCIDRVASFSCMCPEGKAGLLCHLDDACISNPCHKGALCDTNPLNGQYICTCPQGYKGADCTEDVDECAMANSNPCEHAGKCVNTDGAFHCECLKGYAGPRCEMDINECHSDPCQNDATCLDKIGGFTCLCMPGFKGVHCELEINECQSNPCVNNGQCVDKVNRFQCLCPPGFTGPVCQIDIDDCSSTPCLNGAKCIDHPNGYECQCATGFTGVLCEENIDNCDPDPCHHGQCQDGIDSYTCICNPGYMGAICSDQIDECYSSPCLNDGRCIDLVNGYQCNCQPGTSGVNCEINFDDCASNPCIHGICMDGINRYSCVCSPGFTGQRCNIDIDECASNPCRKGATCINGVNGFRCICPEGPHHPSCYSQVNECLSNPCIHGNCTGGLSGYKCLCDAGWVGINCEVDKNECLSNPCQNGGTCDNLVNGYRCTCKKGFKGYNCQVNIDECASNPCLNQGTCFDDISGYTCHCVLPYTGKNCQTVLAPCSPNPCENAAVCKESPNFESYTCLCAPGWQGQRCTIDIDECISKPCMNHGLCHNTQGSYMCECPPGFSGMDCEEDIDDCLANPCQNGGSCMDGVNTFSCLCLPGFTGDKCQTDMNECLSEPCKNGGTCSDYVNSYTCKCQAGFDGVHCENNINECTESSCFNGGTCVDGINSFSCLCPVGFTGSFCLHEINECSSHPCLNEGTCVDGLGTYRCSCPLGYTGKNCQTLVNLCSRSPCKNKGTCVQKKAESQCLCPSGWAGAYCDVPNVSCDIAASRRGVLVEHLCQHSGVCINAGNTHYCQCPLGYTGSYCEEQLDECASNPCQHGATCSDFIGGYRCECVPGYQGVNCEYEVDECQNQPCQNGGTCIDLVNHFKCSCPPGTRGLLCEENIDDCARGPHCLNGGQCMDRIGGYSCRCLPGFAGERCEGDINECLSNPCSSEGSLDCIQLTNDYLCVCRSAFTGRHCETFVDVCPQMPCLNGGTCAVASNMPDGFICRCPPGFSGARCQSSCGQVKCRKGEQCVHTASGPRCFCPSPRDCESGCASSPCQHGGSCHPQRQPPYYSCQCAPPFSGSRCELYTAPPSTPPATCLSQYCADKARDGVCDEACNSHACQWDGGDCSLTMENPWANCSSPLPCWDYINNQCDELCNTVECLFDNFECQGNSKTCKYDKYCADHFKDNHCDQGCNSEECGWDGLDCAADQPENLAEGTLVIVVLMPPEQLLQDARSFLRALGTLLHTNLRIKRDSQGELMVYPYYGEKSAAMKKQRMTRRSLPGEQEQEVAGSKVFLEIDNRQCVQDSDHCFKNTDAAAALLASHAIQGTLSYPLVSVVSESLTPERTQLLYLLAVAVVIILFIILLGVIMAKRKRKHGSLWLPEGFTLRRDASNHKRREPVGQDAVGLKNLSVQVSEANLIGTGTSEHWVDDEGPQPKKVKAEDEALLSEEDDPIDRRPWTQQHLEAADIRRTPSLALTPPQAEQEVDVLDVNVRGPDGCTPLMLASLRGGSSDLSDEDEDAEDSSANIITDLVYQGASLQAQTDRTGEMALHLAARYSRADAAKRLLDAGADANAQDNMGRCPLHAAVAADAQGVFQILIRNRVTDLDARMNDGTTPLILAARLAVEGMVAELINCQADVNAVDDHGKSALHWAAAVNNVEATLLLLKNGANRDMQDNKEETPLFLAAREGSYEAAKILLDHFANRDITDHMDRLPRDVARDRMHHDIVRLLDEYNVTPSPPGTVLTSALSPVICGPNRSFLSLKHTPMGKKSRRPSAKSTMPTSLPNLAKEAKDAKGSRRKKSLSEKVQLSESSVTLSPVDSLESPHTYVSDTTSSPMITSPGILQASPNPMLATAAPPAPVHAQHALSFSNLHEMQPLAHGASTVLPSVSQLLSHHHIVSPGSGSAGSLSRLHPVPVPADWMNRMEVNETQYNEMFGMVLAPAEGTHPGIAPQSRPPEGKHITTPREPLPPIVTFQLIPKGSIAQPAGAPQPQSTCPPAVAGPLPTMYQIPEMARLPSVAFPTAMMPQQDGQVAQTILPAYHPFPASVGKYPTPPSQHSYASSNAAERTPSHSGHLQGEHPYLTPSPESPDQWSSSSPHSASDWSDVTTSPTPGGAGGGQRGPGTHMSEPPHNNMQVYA
# [6] = target: Pro-neuregulin-1, membrane-bound isoform (Homo sapiens) (UniProt Q02297); assay: NRG1 binders on small-molecule microarrays, primary screen, psychiatric disease protein project, biochemical, small-molecule microarray, fluorescence 635/667 (AID 1075); details: NRG1 binding, 635 nm fluorescence, higher = more signal;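 note: score combines 667 nm spot fluorescence with signal to noise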
# Chain of Pro-neuregulin-1, membrane-bound isoform (Homo sapiens) (Q02297 whole entry, looked up, the tested form may be a part, canonical isoform): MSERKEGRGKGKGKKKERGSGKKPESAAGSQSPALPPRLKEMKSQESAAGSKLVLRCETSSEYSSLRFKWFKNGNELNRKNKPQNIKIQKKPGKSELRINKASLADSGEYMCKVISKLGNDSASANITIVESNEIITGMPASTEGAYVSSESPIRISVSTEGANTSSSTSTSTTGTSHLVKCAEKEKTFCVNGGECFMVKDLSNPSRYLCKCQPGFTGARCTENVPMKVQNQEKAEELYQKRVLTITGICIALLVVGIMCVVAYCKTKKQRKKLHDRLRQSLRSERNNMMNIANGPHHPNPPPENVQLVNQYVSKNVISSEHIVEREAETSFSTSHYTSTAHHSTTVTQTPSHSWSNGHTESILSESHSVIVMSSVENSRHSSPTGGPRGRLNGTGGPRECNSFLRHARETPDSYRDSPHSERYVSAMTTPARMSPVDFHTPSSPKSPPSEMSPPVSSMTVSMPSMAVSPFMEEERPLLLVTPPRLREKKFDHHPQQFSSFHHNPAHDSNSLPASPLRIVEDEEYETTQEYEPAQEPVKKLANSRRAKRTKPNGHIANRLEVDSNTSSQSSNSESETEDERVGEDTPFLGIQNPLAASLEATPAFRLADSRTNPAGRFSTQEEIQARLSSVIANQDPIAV
# [7] = test system: Neuregulin-1 EGF-like domain; assay: binders of neuregulin-1 EGF-like domain, primary screen, biochemical, small-molecule microarray, 635 nm fluorescence (AID 1081); details: small-molecule microarray binding, higher = more signal;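 note: binding of the protein to compounds printed on small-molecule microarray slides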
# [8] = FRG1 promoter luciferase signal modulators, primary screen, FRG1 inhibition for FSHD, cell-based, C2C12 myotubes, firefly/Renilla luciferase, luminescence (AID 1084); details: higher = more signal, called active from +8 up or from −8 down
# [9] = binders of probe aFST on microarray, primary screen, stem cell growth factor project, biochemical, small-molecule microarray, fluorescence 635/667 (AID 1086); details: higher = more signal;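 note: score merges 667 nm fluorescence with signal-to-noise of each printed compound spot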
# [10] = binders of probe aHhip on microarray, primary screen, stem cell growth factor project, biochemical, small-molecule microarray, fluorescence 635/667 (AID 1087); details: higher = more signal;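 note: score merges spot fluorescence at 667nm with spot signal to noise ratio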
# [11] = test system: PRMT1 (protein arginine N-methyltransferase 1); assay: PRMT1 binders on small-molecule microarrays, primary screen, biochemical, small-molecule microarray, 635 nm fluorescence (AID 1088); details: small-molecule microarray binding, higher = more signal;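 note: binding of Prmt1 protein to compounds spotted on small-molecule microarray slides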
# [12] = yeast growth modulation, basal conditions, primary screen, YJM789 clinical isolate, OD600, 24 h (AID 1089);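 note: growth of clinical yeast isolate S. cerevisiae YJM 789 seeded 1000 cells per well; test concentration not given here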; details: S. cerevisiae YJM789 growth, higher = more signal, called active from +8 up or from −8 down
# [13] = fission yeast growth modulation, primary screen, strain 972, OD600, 24 h, no modulator (AID 1090);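 note: basal condition with compound alone and no growth modifier present; test concentration not given here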; details: S. pombe 972 growth, higher = more signal, called active from +8 up or from −8 down
# [14] = S. cerevisiae growth modulation with rapamycin, primary screen, strain BY4716, OD600, 96 h (AID 1091); details: higher = more signal, called active from +8 up or from −8 down; note: test concentration not given here
# [15] = target: Torsin-1A-interacting protein 2 (Homo sapiens) (UniProt Q8NFQ8); assay: LULL1 binders on small-molecule microarray, primary screen, cell lysate, human LULL1 lysate, 635/667 nm fluorescence (AID 1092); details: hLULL1 lysate binding, 635 nm fluorescence, higher = more signal;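 note: probe is lysate of COS7 cells overexpressing human LULL1; score merges per-feature 667 nm fluorescence with signal-to-noise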
# Chain of Torsin-1A-interacting protein 2 (Homo sapiens) (Q8NFQ8 whole entry, looked up): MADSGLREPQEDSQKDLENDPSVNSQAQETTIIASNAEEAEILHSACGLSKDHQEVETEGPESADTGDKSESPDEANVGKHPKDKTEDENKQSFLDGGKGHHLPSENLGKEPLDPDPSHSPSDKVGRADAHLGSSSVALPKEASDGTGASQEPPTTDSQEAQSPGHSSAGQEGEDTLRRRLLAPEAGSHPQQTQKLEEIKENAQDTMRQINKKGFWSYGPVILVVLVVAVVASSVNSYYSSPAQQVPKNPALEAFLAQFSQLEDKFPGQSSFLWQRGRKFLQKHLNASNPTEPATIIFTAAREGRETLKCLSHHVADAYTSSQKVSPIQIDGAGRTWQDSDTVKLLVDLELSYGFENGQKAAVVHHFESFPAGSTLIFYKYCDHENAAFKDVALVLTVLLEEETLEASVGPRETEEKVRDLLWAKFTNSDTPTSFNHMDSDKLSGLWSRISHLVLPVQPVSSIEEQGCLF
# [16] = E. coli growth modulation, two-sided OD650, primary screen, E. coli filamentation project, strain DRC41, 24 h (AID 1093); details: OD650, 24 h, higher = more signal, called active from +8 up or from −8 down;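 note: MC1000 strain lacking acrAB efflux and sulA so SOS filamentation is blocked; test concentration not given here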
# [17] = small-molecule microarray binders of probe aLefty2, primary screen, biochemical, biotinylated probe, 635/667 nm fluorescence (AID 1094); details: higher = more signal;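 note: score merges spot fluorescence near 667 nm with spot signal-to-noise ratio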
# [18] = test system: Noggin (protein binding on small-molecule microarray); assay: Noggin binders on small-molecule microarray, primary screen, biochemical, 635/667 nm fluorescence (AID 1095); details: 635 nm fluorescence, higher = more signal;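 note: score merges 667 nm feature fluorescence with signal to noise over triplicate slides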
# [19] = target: Neurogenic locus notch homolog protein 3 (Homo sapiens) (UniProt Q9UM47); assay: NOTCH3 binders on small-molecule microarray, primary screen, biochemical, 635/667 nm fluorescence (AID 1096); details: NOTCH3 binding, 635 nm fluorescence, higher = more signal
# [20] = small-molecule microarray binders of probe aEGFR, primary screen, biochemical, biotinylated probe, 635/667 nm fluorescence (AID 1097); details: higher = more signal;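 note: probe is a biotinylated anti-EGFR antibody binding compounds printed on slides; score combines fluorescence near 667 nm and signal to noise of each spot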
SMILES,composite z-score [1],composite z-score [2],composite z-score [3],composite z-score [4],composite z-score [5],composite z-score [6],composite z-score [7],z-score [8],composite z-score [9],composite z-score [10],composite z-score [11],z-score [12],z-score [13],z-score [14],composite z-score [15],z-score [16],composite z-score [17],composite z-score [18],composite z-score [19],composite z-score [20]
O=C1O[C@@H](c2ccccc2)[C@@H](c2ccccc2)N2[C@@H](c3ccccc3OCCO)[C@]3(C(=O)Nc4ccc(C#CC5=CCCCC5)cc43)[C@@H](C(=O)NC[C@H](O)c3ccccc3)[C@H]12,-0.595,2.06,0.0296,0.648,0.948,1.42,1.01,-0.279 (inactive),0.517,-0.0391,1.55,1.03 (inactive),0.112 (inactive),3.61 (inactive),2.38,1.38 (inactive),-0.273,0.988,1.11,-0.0371
CN1C2C=C(CCCO)C(C3C(=O)N(C(N)=O)C(=O)C32)C1c1cccs1 (stereo not given),-0.153,0.104,-0.116,-1.63,0.127,-0.317,0.165,-0.194 (inactive),0.0118,0.303,0.613,1.06 (inactive),1.1 (inactive),0.689 (inactive),0.502,0.155 (inactive),0.89,-0.23,-0.658,0.976
COc1ccc(C#Cc2ccc3c(c2)[C@]2(C(=O)N3)[C@H](C(=O)N3CCc4cc(OC)c(OC)cc4C3)[C@H]3C(=O)O[C@H](c4ccccc4)[C@H](c4ccccc4)N3[C@@H]2c2ccc(O)cc2)cc1,-0.439,0.606,-0.0583,0.282,0.781,1.27,1.19,1.57 (inactive),0.295,-0.12,1.57,1.36 (inactive),1.14 (inactive),1.91 (inactive),2.28,-0.384 (inactive),-0.143,0.875,1.01,-0.0142
C=C(CCCC)C(=O)CC[C@@H](OC(=O)c1ccccc1-c1ccccc1C(=O)O)c1cccc(OCCO)c1,-0.208,0.996,-0.129,0.166,-0.404,0.143,0.742,0.238 (inactive),-0.499,-0.249,1.53,0.299 (inactive),-0.694 (inactive),-0.541 (inactive),0.13,0.169 (inactive),-0.31,1.06,0.675,-0.287
CC1CC/C=C\[C@H]2OC34C=CCN(c5ccc6ccccc6c5)C(=O)[C@H]3N(C(CO)C(C)C)C(=O)[C@@H]4C2C(=O)O1 (stereo not given in full),-0.729,-0.0684,-0.0598,-0.0104,-0.477,1.93,1.43,0.718 (inactive),-0.25,-0.132,0.445,-1.03 (inactive),-1.55 (inactive),-0.797 (inactive),1.76,-0.578 (inactive),-0.0313,-0.0033,0.135,-0.126
CC(C)(C)OC(=O)CC[C@]1(C(=O)O)N=C(c2ccc(OCCCO)cc2)O[C@H]1c1ccccc1,-0.161,-0.0254,-0.0345,0.19,0.831,0.467,1.11,1.9 (inactive),0.292,1.28,-0.147,-0.627 (inactive),-0.573 (inactive),-1.97 (inactive),2.2,0.461 (inactive),-0.0226,-0.0257,0.154,-0.0485
O=C1NC(=O)C2C1C=CC(C(O)c1cc(C(F)(F)F)cc(C(F)(F)F)c1)N2Nc1ccc(Cl)cc1Cl (stereo not given),0.812,0.623,0.277,0.404,0.351,1.45,0.766,-0.166 (inactive),0.881,-0.0346,0.33,-1.44 (inactive),-17 (active),-0.256 (inactive),2.24,-2.34 (inactive),0.0094,-0.93,0.398,0.228
O=C1O[C@@H](c2ccccc2)[C@@H](c2ccccc2)N2[C@@H](c3ccc(O)cc3)[C@]3(C(=O)Nc4ccc(C#CCCO)cc43)[C@@H](C(=O)NC[C@H](O)c3ccccc3)[C@H]12,0.239,0.762,-0.206,-0.812,-0.724,0.381,1,-0.233 (inactive),-0.0873,-0.134,0.581,0.235 (inactive),-0.137 (inactive),0.914 (inactive),2.9,0.231 (inactive),-0.112,1.11,-0.494,-0.202
O=C1O[C@@H](c2ccccc2)[C@@H](c2ccccc2)N2[C@@H](c3ccc(O)cc3)[C@]3(C(=O)Nc4ccccc43)[C@@H](C(=O)Nc3nc4ccccc4s3)[C@H]12,0.0072,0.155,-0.0206,0.43,-0.434,1.28,1.15,-2.37 (inactive),0.642,0.0373,1.51,0.813 (inactive),0.849 (inactive),1.4 (inactive),2.77,-0.0768 (inactive),-0.15,0.797,0.881,-0.132

# Source: PubChem BioAssay
